According to PubChem BioAssay AID1851 (National Center for Advancing Translational Sciences (NCATS), 2009):
Where “and” joins values, the source holds several entries; their conditions need not be identical. Equal values may be shown once. In all, about 16,000 compounds went through this assay and about 5,800 (36%) were called active. Roughly 23% stayed inconclusive and do not appear here. Calls come from the whole dose curve; as a rule, active = well fitted curve in the direction sought with a large enough effect; inconclusive = small, poorly fitted or top-dose-only effect, or effect the other way; inactive = no such curve, though single readings can be large or run the other way. Some of the results follow. Some compounds were tested as several samples or in several runs, with calls that do not always agree.

Biological target: Cytochrome P450 2C19 (Homo sapiens) (UniProt P33261)
Assay: Cytochrome panel assay with activity outcomes
Settings: recombinant CYP, pro-luciferin dealkylation, luminescence, p450-cyp2c19; series mostly up to 57.1 µM; activity, negative = inhibition: at the top concentration
% is set by controls: 0 for no effect and ±100 for the full control effect.

Cytochrome P450 2C19 (Homo sapiens), sequence (P33261 whole entry, looked up): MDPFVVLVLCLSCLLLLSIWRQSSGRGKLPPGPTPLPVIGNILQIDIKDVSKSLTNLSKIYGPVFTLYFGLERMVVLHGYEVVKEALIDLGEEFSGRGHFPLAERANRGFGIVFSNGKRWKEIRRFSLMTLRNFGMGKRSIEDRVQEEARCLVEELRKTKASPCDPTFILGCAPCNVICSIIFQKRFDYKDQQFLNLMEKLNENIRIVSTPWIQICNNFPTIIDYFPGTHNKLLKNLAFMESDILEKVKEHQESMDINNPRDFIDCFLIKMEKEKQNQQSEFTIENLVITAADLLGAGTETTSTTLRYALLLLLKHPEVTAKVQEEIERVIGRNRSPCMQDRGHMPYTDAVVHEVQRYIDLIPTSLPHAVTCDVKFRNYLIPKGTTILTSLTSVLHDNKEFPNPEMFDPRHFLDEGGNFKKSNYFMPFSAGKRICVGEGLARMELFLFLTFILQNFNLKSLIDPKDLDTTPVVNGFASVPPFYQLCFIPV

SMILES | activity, negative = inhibition | AC50
CCOC(=O)C1=C(C)OC(N)=C(C#N)C12C(=O)N(C)c1ccccc12 (centres undefined) |  | 28.2 µM (active)
Cn1c[n+](C)cc1C(O)c1ccccc1 (centres undefined) |  | inactive
C[C@@]12CC[C@H]3[C@@H](CCC4=C(O)C(=O)CC[C@]43C)[C@H]1CCC2=O | -47.2% (inactive) | 
CC[C@@]1(O)C(=O)OCc2c1cc1n(c2=O)Cc2cc3c(NC(=O)CN)cccc3nc2-1 | 11.8% [at 11.4 µM] (inactive) | 
C[C@@H]1Cc2cc3c(cc2C(c2ccc(N)cc2)=NN1)OCO3 |  | 2 µM (active)
CCCCc1ccc(C(=O)O)nc1 |  | inactive
C[C@@]12C(=O)OC(=O)[C@@]1(C)[C@H]1CC[C@@H]2O1 | 8.99% (inactive) | 
C[C@@H]1[C@@H](C)N1C[C@H](O)Cn1ccnc1[N+](=O)[O-] (some centres undefined) | 3.22% [at 11.4 µM] (inactive) | 
O=S(=O)(c1ccccc1)N1CCCCC1c1cccnc1 (centres undefined) |  | 10 µM (active)
CC(=NCc1ccco1)c1c(O)n(-c2ccccc2)c(=O)[nH]c1=O |  | 10 µM (active)
COC(=O)C[C@](O)(CCCC(C)(C)O)C(=O)O[C@@H]1C(OC)=C[C@]23CCCN2CCc2cc4c(cc2[C@H]13)OCO4 |  | inactive
CN=C(NC#N)NCCSCc1nc[nH]c1C |  | 31.6 µM (active)
Cc1ccc(N(C)C(=O)Oc2cccc3ccc(C)nc23)cc1 |  | 7.94 µM (active)
COc1ccc2[nH]cc(CCN)c2c1 | -24.4% (inactive) | 
O=C1C=CC(=O)c2c1ccc1c2ccc2ccccc21 |  | 1.58 µM (active)
C[C@H]1CC[C@@]2(NC1)O[C@@H]1C[C@H]3[C@@H]4CC=C5C[C@@H](O)CC[C@]5(C)[C@@H]4CC[C@]3(C)[C@@H]1[C@@H]2C | -5.7% [at 25.6 µM] (inactive) | 
CN(C)c1ccc(NC(=O)CN2C(=O)CN=C(c3ccccc3)c3ccccc32)cc1 |  | 2.24 µM (active)
O=C(Nc1ccccc1)N1CCC2(CC1)CCN(C(=O)Oc1ccccc1)CC2 | -36.7% (inactive) | 
Cc1cc(C)c(-n2c(O)c(C=NCCN3CCOCC3)c(=O)[nH]c2=O)c(C)c1 | -7% (inactive) | 
O=c1c(O)c(-c2ccc(O)c(O)c2)oc2cc(O)cc(O)c12 | 18.3% (inactive) | 
CC(C)NC(=O)N1CCC2(CC1)CCN(C(=O)Oc1ccccc1)CC2 | 1.3% (inactive) | 
O=C(O)/C=C\c1ccc[c]([Sb](=[O])([OH])[OH])c1 | -11.2% [at 11.4 µM] (inactive) | 
COCCNC(=S)NC1CC2CCCC(C1)N2Cc1cccs1 (centres undefined) | -11.7% (inactive) | 
Nc1nc(N)c(Cn2ccnc2)c(=O)[nH]1 | 32.7% [at 11.4 µM] (inactive) | 
COc1ccc2c(c1OC)CN1CCc3cc4c(cc3[C@H]1C2)OCO4 |  | 1.26 µM (active)

SMILES | activity, negative = inhibition | AC50
Cc1c([C@@H](C)[C@H]2NC[C@H](C)C[C@@H]2O)ccc2c1C[C@@H]1[C@H]2CC=C2C[C@@H](O)CC[C@@]21C | 26.3% [at 11.4 µM] (inactive) | 
Cc1ccc(S(=O)(=O)N[C@@H](CCCCN)C(=O)CCl)cc1 | -18.9% (inactive) | 
c1ccc(N2CC3(CCNCC3)C2)cc1 | -41.3% (inactive) | 
C[C@@]12CC[C@H](O[C@@H]3O[C@H](CO)[C@@H](O)[C@H](O)[C@@H]3O)C[C@@H]1CC[C@H]1[C@H]2CC[C@@]2(C)[C@@H](C3=CCOC3=O)CC[C@]12O | 22.6% [at 11.4 µM] (inactive) | 
CCCN[C@@H]1CCc2c(OC)cccc2[C@@H]1C | -33.5% (inactive) | 
S=C(S)N1CCCC1 |  | 3.98 µM (active)
Clc1cccc(N2CCNCC2)c1 |  | inactive
NC[C@H](CC(=O)O)c1ccc(Cl)cc1 |  | 2.51 µM (active)
NCCc1c[nH]c2ccc(O)cc12 |  | inactive
Cc1c2cc[n+](CCN3CCCCC3)cc2c(C)c2c1[nH]c1ccc(O)cc12 | 17.2% [at 11.4 µM] (inactive) | 
COc1cc2c3cc1Oc1c(O)c(OC)cc4c1[C@@H](Cc1ccc(cc1)Oc1cc(ccc1O)C[C@H]3N(C)CC2)N(C)CC4 | -11% [at 11.4 µM] (inactive) | 
COc1cc([C@@H](O)CN)ccc1O | -35.2% (inactive) | 
COc1ccc(C2NCc3ccc4c(c3-n3cccc32)OCO4)cc1OC (centres undefined) |  | 3.16 µM (active)
O=C1CN=C(c2cccs2)c2c(sc3c2CCCC3)N1 |  | 15.8 µM (active)
O=C(Cc1ccc(Cl)c(Cl)c1)N1CCCC[C@H]1CN1CCCC1 |  | inactive and 6.31 µM (active)
c1cc(CN2CC3(CCNCC3)C2)ccn1 |  | inactive
Cn1c(=O)c2[nH]cnc2n(C)c1=O.[CH2-][C@H](Cc1cccc2cc(C(=O)O)c(=O)oc12)OC.[Hg].[OH-] | 27.4% [at 11.4 µM] (inactive) | 
COc1cc2c(cc1OC)[C@@]13CCN4C=C5CCO[C@H]6CC(=O)N2[C@@H]1[C@@H]6[C@H]5C[C@H]43 | 32% [at 11.4 µM] (inactive) | 
CN1C[C@H](C(=O)N[C@@]2(C)O[C@@]3(O)[C@H]4CCCN4C(=O)[C@@H](Cc4ccccc4)N3C2=O)C=C2c3cccc4[nH]cc(c34)C[C@@H]21 | 13.1% [at 11.4 µM] (inactive) | 
COc1cc2c(cc1OC)[C@]13CC[N@+]4(C)CC5=CCO[C@H]6CC(=O)N2[C@@H]1[C@@H]6[C@@H]5C[C@]34O | -1.84% [at 11.4 µM] (inactive) | 
O[C@@H](c1cc(-c2ccccc2)nc2c1ccc1ccccc12)[C@@H]1CCCCN1 | -42.2% [at 11.4 µM] (inactive) | 
Nc1nc(N)c(N=Nc2ccc([As](=O)(O)O)cc2)c(=O)[nH]1 | 19% [at 11.4 µM] (inactive) | 
CCCN1CCC[C@@H]2Cc3nc(N)ncc3C[C@H]21 | 10.2% (inactive) | 
Cc1ccc(NC(=[OH+])c2cc3ccccc3cc2O)c(C)c1.Cc1ccc(NC(=[OH+])c2cc3ccccc3cc2O)c(C)c1.[Ni] |  | 2 µM (active)
O=C1NCN(c2ccccc2)C12CCN(CCCOc1ccc(F)cc1)CC2 | -16.6% (inactive) | 

SMILES | activity, negative = inhibition | AC50
CC[C@@](O)(C(=O)O)c1cc2n(c(=O)c1CO)Cc1cc3ccccc3nc1-2 | 16.3% [at 11.4 µM] (inactive) | 
O=C(O)C[C@H]1NCc2cc3ccccc3nc21 | 22.2% [at 11.4 µM] (inactive) | 
c1csc(CN2CC[C@@]3(CCCNC3)C2)n1 | -36.5% (inactive) | 
CCC1=C(C[C@H]2NCCc3cc(OC)c(OC)cc32)C[C@H]2c3ccccc3CCN2C1 | -4.76% [at 11.4 µM] (inactive) | 
CC(C)c1ccc(C(c2c(O)c3ccccc3oc2=O)c2c(O)c3ccccc3oc2=O)cc1 | -40.6% [at 11.4 µM] (inactive) | 
CCCN(CCC)[C@@H]1CCc2ccc(O)cc2C1 |  | inactive
c1ccc(CN2CC[C@@]3(CCCNC3)C2)cc1 | -44.4% (inactive) | 
CCCN1CCc2cc(O)cc3c2[C@H]1Cc1ccc(O)c(O)c1-3 | -21.6% (inactive) | 
N[C@H](C(=O)O)c1cc(=O)[nH]o1 | -5.58% (inactive) | 
O[Si@](CCCN1CCCCC1)(c1ccc(F)cc1)C1CCCCC1 | -23.4% (inactive) | 
CCN1C[C@]2(C)CC[C@H](O)[C@@]34[C@@H]5CC6[C@@H](OC)C[C@@](O)([C@@H]5[C@@H]6O)[C@H](C[C@@H]23)[C@H]14 | 12.6% [at 25.6 µM] (inactive) | 
C[C@@H]1O[C@H](O[C@@H]2CC[C@@]3(C=O)[C@H]4CC[C@@]5(C)[C@@H](C6=CC(=O)OC6)CC[C@@]5(O)[C@@H]4CC[C@]3(O)C2)C[C@H](O)[C@@H]1O | 17.6% [at 25.6 µM] (inactive) | 
CN(C)CCN(C)CCc1ccc(Cl)c(Cl)c1 |  | 10 µM (active)
CC(C)[C@H](CO)Nc1nc(Nc2cccc(Cl)c2)c2ncn(C(C)C)c2n1 | -35.5% (inactive) | 
NC[C@@H](Cc1ccccc1)P(=O)(O)O | -0.815% [at 11.4 µM] (inactive) | 
Cc1[nH]c2ccc(O)cc2c1CCN |  | inactive and 7.94 µM (active)
c1ccc(CN2CCCC3(CCNCC3)C2)cc1 | -12.1% (inactive) | 
CCCCN1C(=O)/C(=C\c2ccco2)C(=O)N(CCc2ccccc2)C1=O |  | 10 µM (active)
C[C@H]1CC[C@]2(OC1)O[C@@H]1C[C@@H]3[C@@H]4CC[C@H]5C[C@@H](O)CC[C@]5(C)[C@@H]4CC(=O)[C@@]3(C)[C@H]1[C@@H]2C | -0.0546% [at 25.6 µM] (inactive) | 
CN(CCc1ccc(Cl)c(Cl)c1)[C@H]1CCCC[C@H]1N1CCCC1 |  | 15.8 µM (active)
CC1(C)[C@@H]2CC[C@]1(C)CN(CCC[N+](C)(C)C)C2 | 6.07% [at 11.4 µM] (inactive) | 
CCS(=O)(=O)Nc1cccc(C(=C2CCCCC2)c2cnc[nH]2)c1 |  | 0.00794 µM (active)
CNCCCc1ccccc1 |  | inactive
CC(=O)OCC(=O)[C@@H]1CC[C@H]2[C@H]3CC[C@H]4C[C@@H](O)CC[C@]4(C)[C@@H]3C(=O)C[C@@]12C | -17.1% [at 25.6 µM] (inactive) | 
CC(C)C(=O)CP(=O)(O)O | 8.85% [at 11.4 µM] (inactive) | 

SMILES | activity, negative = inhibition | AC50
NP(N)(=O)NC(=O)c1ccc(F)cc1 | 3.06% (inactive) | 
Cc1ccc(C2(c3ccc(C)c(O)c3C)CCN(C)CC2)c(C)c1O | 2.67% [at 11.4 µM] (inactive) | 
CC(C)[C@@]1(NC(=O)[C@@H]2C[C@H]3c4cccc5[nH]cc(c45)C[C@@H]3N(C)C2)O[C@@]2(O)[C@H]3CCCN3C(=O)[C@H](Cc3ccccc3)N2C1=O |  | 3.98 µM (active) and 5.01 µM (active)
O=C1NCN(c2ccccc2)C12CCN(C[C@H]1COc3ccccc3O1)CC2 |  | 7.94 µM (active)
COc1ccc(NC(=O)N2CCCC3(CCN(C(=O)Oc4ccccc4)CC3)C2)cc1 |  | inactive
Oc1ccc([C@H](O)[C@@H]2CCCCN2)cc1O | 10% [at 11.4 µM] (inactive) | 
CC(=O)O[C@H]1C[C@@H](O[C@@H]2[C@H](C)O[C@H](O[C@@H]3[C@H](C)O[C@H](O[C@@H]4CC[C@@]5(C)[C@@H](CC[C@]6(C)[C@]5(C)C[C@H](O)[C@]5(C)[C@@H](C7=CC(=O)OC7)CC[C@@]56O)C4)C[C@@H]3O)C[C@@H]2O)O[C@@H](C)[C@H]1O[C@H]1O[C@@H](CO)[C@@H](O)[C@@H](O)[C@@H]1O | 15.7% [at 25.6 µM] (inactive) | 
CCN(CC)CCn1ncc2c(N)ncnc21 | -2.72% [at 11.4 µM] (inactive) | 
CCCCCC[C@H]1C(=O)O[C@H](C)[C@H](NC(=O)c2cccc(NC=O)c2O)C(=O)O[C@@H](C)[C@H]1OC(=O)CC(C)C | -28% [at 25.6 µM] (inactive) | 
C[C@@H](C(=O)OC1C[C@H]2CC[C@@H](C1)N2C)c1ccc(Br)cc1 (some centres undefined) |  | inactive
CC[N+](C)(C)c1cccc(O)c1 |  | inactive
O=C1OC(=O)[C@@H]2[C@@H]1[C@@H]1CC[C@H]2O1 | 12.7% (inactive) | 
COC(=O)[C@@]1(Cc2ccc(F)cc2)[C@H]2c3cc(C(=O)N(C)C)[nH]c3C[C@H]2CN1C(=O)c1ccccc1 |  | 20 µM (active)
O=C(O)[C@H]1[C@H](C(=O)O)[C@H]2CC[C@@H]1O2 | 5.08% (inactive) | 
O=C(c1ccc(-c2nnc(Nc3ccccc3)c3ccccc23)cc1)N1C[C@H]2C[C@H](C1)c1cccc(=O)n1C2 |  | 8.91 µM (active)
Cc1sc2c(c1C)C(c1ccc(C(C)(C)C)cc1)=NCC(=O)N2CC(=O)Nc1nccs1 |  | 6.31 µM (active)
CS(=O)c1ccc(-c2nc(-c3ccc(F)cc3)c(-c3ccncc3)[nH]2)cc1 (centres undefined) |  | inactive and 39.8 nM (active)
CC1=NN(c2ccccc2)C(=O)[C@@H]1N=Nc1ccc([As](=O)(O)O)c(O)c1 | 22.8% [at 11.4 µM] (inactive) | 
N[C@H](Cc1ccc2oc3cc(=O)c4ccccc4c-3nc2c1)C(=O)O | -35.8% [at 11.4 µM] (inactive) | 
CC(C)CN1CCC2(CC1)CCN(S(C)(=O)=O)CC2 | 38.1% (inactive) | 
O=C(O)C(C(=O)O)P(=S)(S)c1ccccc1 (centres undefined) | 23.5% [at 11.4 µM] (inactive) | 
CC(=O)O/C(=C1/C[C@H]2[C@@H]3CC=C4C[C@@H](OC(C)=O)CC[C@]4(C)[C@@H]3CC[C@]2(C)C1=O)C(F)(F)F | 10.6% [at 11.4 µM] (inactive) | 
O=C(O)c1ccccc1-c1c2cc(Br)c(=O)cc-2oc2[c]([Hg])c(O)c(Br)cc12 |  | 3.16 µM (active)
NCc1cc(=O)[nH]o1 | -23.7% (inactive) | 
